# Reference: the supplement of paper PMC8728848
# About 410 targets per protein were measured; listed, in parts, are those with the strongest signals and a random draw of the rest.
# B1: PX9961KLbvu-535-38-535 (Bacteroides vulgatus) (protein)
# chain: DKAYTDAESYTKGLHKIYSVWALSGQDGSSSSDISGLDAGNTALLRCWWTLQEQPTDEMKNAWNDAWCTEVNYMTWTTNKVEPIEGVYQRCMYIVALVNEFLKNIPNAPESIDKESYIAQARFNRAFAYYVLMDMFALPPFITEKNYSIEPAPLSREDLFNWIEAELNEIKPNLPSPRSEYGVADQAVASALLARMYLNAEIYTGKARYTECINACNEVIKAGYQLADNYADLFKADNGENPDTKKEIIYPIIFDGDKTQSWGMAAIIIGARGAEDKDVLLAHSGVDQGWAGFRATSNLVHLFDFQNDEEPKASEIQDKRGIFYDKGRSIDITSSVSGTFETEGWSVFKFSNLNSNGQPGKNTLWVDTDFPMFRLGDIYLMYAEAVARGGEGSKASAVEYINALRKRAYGDDKHNISENWLEENNFRNLLDERGRELYWEGIRRTDLVRFDLLTSGSYTWDFKGGINTGVGVNKRYNVYPIPVTDLTVNGNLQQNEGY
# What was measured:
# Test in all cases: glycan array binding signal (z-score within array); higher = stronger binding
# Settings in all cases: glycan notation: IUPAC condensed, linker removed
# [1] = biological target: Fuc(a1-2)Gal(b1-3)GalNAc(a1-3)[Fuc(a1-2)]Gal(b1-4)GlcNAc
# How it was run: (§1)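 Glycan array data came from 3228 arrays in the Consortium for Functional Glycomics database, and only arrays with an available protein sequence were kept. Glycan names were put into IUPAC-condensed notation, and columns mapping to the same glycan were averaged. The binding signal is a within-array Z-score, averaged across arrays of one protein sequence run at different concentrations or buffers and across linkers. A negative Z-score can be read as non-binding.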
# [2] = biological target: Fuc(a1-2)Gal(b1-3)[Fuc(a1-4)]GlcNAc
# How it was run: as §1
# Fuc(a1-2)Gal(b1-4)Glc = biological target: Fuc(a1-2)Gal(b1-4)Glc
# How it was run: as §1
# [3] = biological target: Fuc(a1-2)Gal(b1-4)GlcNAc(b1-2)[Fuc(a1-2)Gal(b1-4)GlcNAc(b1-4)]Man(a1-3)[Fuc(a1-2)Gal(b1-4)GlcNAc(b1-2)Man(a1-6)]Man(b1-4)GlcNAc(b1-4)GlcNAc
# How it was run: as §1
# Fuc(a1-2)[Gal(a1-3)]Gal = biological target: Fuc(a1-2)[Gal(a1-3)]Gal
# How it was run: as §1
# [4] = biological target: Fuc(a1-2)[Gal(a1-3)]Gal(b1-3)GlcNAc(b1-2)Man(a1-3)[Fuc(a1-2)[Gal(a1-3)]Gal(b1-3)GlcNAc(b1-2)Man(a1-6)]Man(b1-4)GlcNAc(b1-4)GlcNAc
# How it was run: as §1
# [5] = biological target: Fuc(a1-2)[GalNAc(a1-3)]Gal(b1-4)[Fuc(a1-3)]GlcNAc(b1-3)GalNAc
# How it was run: as §1
# [6] = biological target: Fuc(a1-2)[GalNAc(a1-4)]Gal(b1-4)GlcNAc
# How it was run: as §1
# [7] = biological target: Fuc(a1-3)[Gal(b1-4)]GlcNAc(b1-2)Man(a1-3)[Fuc(a1-3)[Gal(b1-4)]GlcNAc(b1-2)Man(a1-6)]Man(b1-4)GlcNAc(b1-4)[Fuc(a1-6)]GlcNAc
# How it was run: as §1
# [8] = biological target: Fuc(a1-3)[Gal3S(b1-4)]GlcNAc6S
# How it was run: as §1
# Gal(a1-2)Gal = biological target: Gal(a1-2)Gal
# How it was run: as §1
# Gal(a1-3)Gal(b1-4)Glc = biological target: Gal(a1-3)Gal(b1-4)Glc
# How it was run: as §1
# [9] = biological target: Gal(a1-3)Gal(b1-4)GlcNAc(b1-2)Man
# How it was run: as §1
# [10] = biological target: Gal(a1-3)Gal(b1-4)GlcNAc(b1-2)Man(a1-3)[Gal(a1-3)Gal(b1-4)GlcNAc(b1-2)Man(a1-6)]Man(b1-4)GlcNAc(b1-4)GlcNAc
# How it was run: as §1
# [11] = biological target: Gal(a1-3)[Gal(a1-4)]Gal(b1-4)GlcNAc
# How it was run: as §1
# [12] = biological target: Gal(a1-4)Gal(b1-4)GlcNAc(b1-2)Man(a1-3)[Gal(a1-4)Gal(b1-4)GlcNAc(b1-2)Man(a1-6)]Man(b1-4)GlcNAc(b1-4)GlcNAc
# How it was run: as §1
# [13] = biological target: Gal(b1-3)GalNAc(a1-3)[Fuc(a1-2)]Gal(b1-4)GlcNAc
# How it was run: as §1
# [14] = biological target: Gal(b1-3)GlcNAc(b1-3)Gal(b1-3)GlcNAc
# How it was run: as §1
# [15] = biological target: Gal(b1-3)GlcNAc(b1-3)Gal(b1-4)GlcNAc(b1-6)[Gal(b1-3)GlcNAc(b1-3)]Gal(b1-4)Glc
# How it was run: as §1
# [16] = biological target: Gal(b1-3)GlcNAc(b1-6)Gal(b1-4)GlcNAc
# How it was run: as §1
# [17] = biological target: Gal(b1-3)[Fuc(a1-4)]GlcNAc
# How it was run: as §1
# [18] = biological target: Gal(b1-4)GalNAc(a1-3)[Fuc(a1-2)]Gal(b1-4)GlcNAc
# How it was run: as §1
# [19] = biological target: Gal(b1-4)GlcNAc(b1-2)Man(a1-3)Man(b1-4)GlcNAc(b1-4)GlcNAc
# How it was run: as §1
# [20] = biological target: Gal(b1-4)GlcNAc(b1-2)Man(a1-3)[GlcNAc(b1-4)][Gal(b1-4)GlcNAc(b1-2)Man(a1-6)]Man(b1-4)GlcNAc(b1-4)GlcNAc
# How it was run: as §1
# [21] = biological target: Gal(b1-4)GlcNAc(b1-3)Gal(b1-4)GlcNAc(b1-3)Gal(b1-4)GlcNAc(b1-3)Gal(b1-4)GlcNAc(b1-2)Man(a1-3)[Gal(b1-4)GlcNAc(b1-3)Gal(b1-4)GlcNAc(b1-3)Gal(b1-4)GlcNAc(b1-3)Gal(b1-4)GlcNAc(b1-2)Man(a1-6)]Man(b1-4)GlcNAc(b1-4)GlcNAc
# How it was run: as §1
# [22] = biological target: Gal(b1-4)GlcNAc(b1-3)[Fuc(a1-3)GlcNAc(b1-6)]Gal(b1-4)Glc
# How it was run: as §1
binder,measurement,setting,value
B1,glycan array binding signal (z-score),[1],-0.462
same,glycan array binding signal (z-score),[2],-0.042
same,glycan array binding signal (z-score),Fuc(a1-2)Gal(b1-4)Glc,-0.031
same,glycan array binding signal (z-score),[3],2.87
same,glycan array binding signal (z-score),Fuc(a1-2)[Gal(a1-3)]Gal,1.72
same,glycan array binding signal (z-score),[4],0.16
same,glycan array binding signal (z-score),[5],-0.162
same,glycan array binding signal (z-score),[6],-0.165
same,glycan array binding signal (z-score),[7],-0.392
same,glycan array binding signal (z-score),[8],-0.054
same,glycan array binding signal (z-score),Gal(a1-2)Gal,-0.938
same,glycan array binding signal (z-score),Gal(a1-3)Gal(b1-4)Glc,-0.366
same,glycan array binding signal (z-score),[9],-0.783
same,glycan array binding signal (z-score),[10],-0.391
same,glycan array binding signal (z-score),[11],2.6
same,glycan array binding signal (z-score),[12],2.35
same,glycan array binding signal (z-score),[13],-0.06
same,glycan array binding signal (z-score),[14],-0.549
same,glycan array binding signal (z-score),[15],-0.446
same,glycan array binding signal (z-score),[16],-0.398
same,glycan array binding signal (z-score),[17],-0.123
same,glycan array binding signal (z-score),[18],-0.291
same,glycan array binding signal (z-score),[19],0.158
same,glycan array binding signal (z-score),[20],-0.249
same,glycan array binding signal (z-score),[21],1.57
same,glycan array binding signal (z-score),[22],-0.046
